Screening results deposited in PubChem by several laboratories.
The list is not random: actives were taken first. Their share in the collection is about 3.4%.
ADAM17 inh – ADAM17 inhibitors, primary screen, biochemical, QFRET. Disintegrin and metalloproteinase domain-containing protein 17 (Homo sapiens), P78536. recombinant ADAM17, EDANS/DABCYL FRET peptide cleavage. inhibition, % at 6.95 µM. 370,000 tested, 0.83% active. AID 720648, 2013;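 active = inhibition above the mean of compounds lying between control limits plus 3 SD, set per campaign, cut at about 8.5% in these data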;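 note: 0% = DMSO-only wells as the low control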
proKLK7 act – proKLK7 zymogen activators, primary screen, biochemical, fluorescence intensity; 370,000 tested, 0.9% active; AID 652039, 2013; purified proKLK7, EDANS-DABCYL substrate fluorescence; 100% is mature enzyme control, 0% vehicle; Kallikrein-7 (Homo sapiens), P49862; activation, % at 7 µM;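 active = activation above the mean of all tested compounds plus 3 SD, computed per campaign excluding outliers beyond control limits, cut at about 13% in these data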
HGIII-sPLA2 inh – human group III sPLA2 inhibitors, primary screen, biochemical, QFRET, BODIPY PC-A2 liposome substrate; 370,000 tested, 0.56% active; QFRET BODIPY PC-A2 liposome hydrolysis, fluorescence; inhibition, % at 12.2 µM;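 active = inhibition above mean plus 3 SD of compounds lying within the high and low control bounds, cut at about 19% in these data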;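 note: 0% = median of test compound wells and 100% = no enzyme DMSO wells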
Target sequence (Q9NZ20 whole entry, looked up): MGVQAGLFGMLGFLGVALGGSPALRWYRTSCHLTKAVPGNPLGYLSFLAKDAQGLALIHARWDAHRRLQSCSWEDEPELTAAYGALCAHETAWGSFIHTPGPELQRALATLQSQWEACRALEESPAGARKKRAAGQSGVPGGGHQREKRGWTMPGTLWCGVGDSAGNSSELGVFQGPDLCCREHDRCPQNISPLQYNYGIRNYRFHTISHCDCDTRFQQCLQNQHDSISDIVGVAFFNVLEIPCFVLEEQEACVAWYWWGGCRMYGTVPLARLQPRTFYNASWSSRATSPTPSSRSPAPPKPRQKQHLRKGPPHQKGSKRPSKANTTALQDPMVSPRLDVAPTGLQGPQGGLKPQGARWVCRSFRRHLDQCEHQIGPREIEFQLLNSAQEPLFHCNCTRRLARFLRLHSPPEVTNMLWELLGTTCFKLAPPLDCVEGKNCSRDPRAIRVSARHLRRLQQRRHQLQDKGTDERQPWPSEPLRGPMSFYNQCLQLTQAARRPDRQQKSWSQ
ADAM10 inh – human ADAM10 inhibitors, primary screen, biochemical, QFRET, HTS; Disintegrin and metalloproteinase domain-containing protein 10 (Homo sapiens), O14672; recombinant ADAM10, EDANS/DABCYL FRET peptide cleavage, 3 h; inhibition, % at 7 µM; 370,000 tested, 0.62% active; AID 720582, 2013;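 active = inhibition above a per-campaign cutoff equal to the mean of compounds falling between control-based bounds plus 3 SD, cut at about 20% in these data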;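 note: 0% = DMSO wells while the 100% control is not disclosed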
CendR NRP1 mod – modulators of CendR peptide binding to NRP-1, primary screen, biochemical, fluorescence polarization, uHTS; Neuropilin-1 (Homo sapiens), O14786; FAM-RPARPAR peptide binding to NRP-1; inhibition, % at 25 µM; 360,000 tested, 0.85% active;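 active = inhibition or corrected inhibition above about 18%, plus a signal ratio from 0.5 to 1.5, limit read from the data, passing the limit was not always enough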
ADAM10 ctr – ADAM10 inhibitors, counter-screen for ADAM17 exosite inhibitor project, biochemical, FRET, human ADAM10; shares compounds with ADAM17 inh; recombinant ADAM10, EDANS/DABCYL FRET peptide cleavage, 3 h; inhibition, % at 6.95 µM; 2,900 tested, 47% active;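 active = mean inhibition over the triplicate runs exceeds the activity threshold set in the earlier primary screen, cut at about 20% in these data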;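 note: 0% = DMSO wells and 100% = marimastat wells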
ADAM17 confirm – ADAM17 inhibitors, hit retest, confirmation, biochemical, QFRET peptide cleavage; shares compounds with ADAM17 inh; recombinant ADAM17, EDANS/DABCYL QFRET peptide cleavage; AID 743257, 2014; inhibition, % at 6.95 µM; 2,900 tested, 65% active;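 active = mean inhibition across replicates above the hit cutoff set in the primary screen, cut at about 8.5% in these data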;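 note: 0% = DMSO wells and 100% = marimastat wells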
An asterisk follows results filed as active.

Screening O=C(CN1C(=O)NC2(CCCCCC2)C1=O)Nc1cccc(F)c1 returned ADAM17 inh -2, proKLK7 act 0, HGIII-sPLA2 inh 13, ADAM10 inh -7 and CendR NRP1 mod 3.
For CCc1nc2ccc(C(=O)Nc3ccc4c(c3)OCC(=O)N4)cn2c1N(CC)Cc1cccc(Br)c1 the results were ADAM17 inh 9.1*, proKLK7 act -5, HGIII-sPLA2 inh -23, ADAM10 inh 14, CendR NRP1 mod -2, ADAM10 ctr 16 and ADAM17 confirm 12*.
For CC(=O)N1CCCN(C(=O)CN2C(=O)CC(C)(C)S(=O)(=O)c3ccccc32)CC1 the results were ADAM17 inh 0, proKLK7 act 0, HGIII-sPLA2 inh -6 and ADAM10 inh -2.
Screening O=C(COc1cccc(F)c1)NNC(=O)c1cccc(-n2cccc2)c1 returned ADAM17 inh 0, proKLK7 act 0, HGIII-sPLA2 inh -18, ADAM10 inh -5 and CendR NRP1 mod -10.
COC(=O)C1=C(C)N(c2cccc(C)c2)C(=O)/C1=C\c1cccs1 was read as ADAM17 inh 8.7*, proKLK7 act 0, HGIII-sPLA2 inh -26, ADAM10 inh 12, CendR NRP1 mod 28*, ADAM10 ctr 5 and ADAM17 confirm 5.
Screening CCOC(=O)[C@@H]1[C@H]2COc3ccc(Br)cc3[C@H]2N2C(=O)N(c3ccc(Br)cc3)C(=O)[C@]12C returned ADAM17 inh 9.2*, proKLK7 act 0, HGIII-sPLA2 inh 3, ADAM10 inh 12, CendR NRP1 mod -4, ADAM10 ctr 31* and ADAM17 confirm 21*.
Screening CC(Sc1nc2cc(Cl)ccc2s1)C(=O)Nc1cccc(S(=O)(=O)N2CCOCC2)c1 (centres undefined) returned ADAM17 inh 9.5*, proKLK7 act 0, HGIII-sPLA2 inh -30, ADAM10 inh 15, CendR NRP1 mod 18, ADAM10 ctr 24* and ADAM17 confirm 15*.
`Nc1nc(N(Cc2ccccc2)Cc2ccccc2)nc(C(F)(F)F)n1` gave ADAM17 inh 9.1*, proKLK7 act -1, HGIII-sPLA2 inh -8, ADAM10 inh 17, CendR NRP1 mod -4, ADAM10 ctr 9 and ADAM17 confirm 8.9*.
CC(C)(C)OC(=O)NCCCC[C@H](NC(=O)c1nc[nH]c1C(=O)N1CCc2ccccc2C1)C(=O)OC(C)(C)C was read as ADAM17 inh 2, proKLK7 act 0, HGIII-sPLA2 inh -16, ADAM10 inh 10 and CendR NRP1 mod 21.
For O=C(N1CCC(n2nc(-c3ccccc3)oc2=O)CC1)C1(c2ccccc2)CCCC1 the results were ADAM17 inh -2, HGIII-sPLA2 inh 4 and ADAM10 inh -1.
Screening CCOC(=O)C1CCCN(S(=O)(=O)c2cc3c(cc2Br)CCN3C(=O)CC)C1 (centres undefined) returned ADAM17 inh 0, proKLK7 act 1, HGIII-sPLA2 inh -1 and ADAM10 inh 0.
Screening CCOC(=O)Cn1c(C(=O)OCC)cc2sccc21 returned ADAM17 inh 9.2*, proKLK7 act 0, HGIII-sPLA2 inh -2, ADAM10 inh 1, CendR NRP1 mod 16, ADAM10 ctr 3 and ADAM17 confirm 7.
Screening C[C@H](CO)N1C[C@H](C)[C@@H](CN(C)S(=O)(=O)c2ccccc2)Oc2c(NC(=O)c3ccncc3)cccc2C1=O returned ADAM17 inh 11*, proKLK7 act 0, HGIII-sPLA2 inh -2, ADAM10 inh 4, CendR NRP1 mod 11, ADAM10 ctr 2 and ADAM17 confirm 6.
Screening CC(=O)Oc1ccc(N2C(=O)C3C4C=CC(O4)C3C2=O)cc1 (centres undefined) returned ADAM17 inh 9.8*, proKLK7 act 0, HGIII-sPLA2 inh 15, ADAM10 inh -2, CendR NRP1 mod -8, ADAM10 ctr 19 and ADAM17 confirm 17*.
O=S(=O)(Nc1ccc(-c2nnc(SCc3ccc(Cl)cc3)o2)cc1)c1ccccc1 was read as ADAM17 inh 9.2*, proKLK7 act 0, HGIII-sPLA2 inh -75, ADAM10 inh 18, CendR NRP1 mod 16, ADAM10 ctr 23* and ADAM17 confirm 14*.
`Cc1ccc(S(=O)(=O)NCCCc2ccc3c(c2)[C@]2(CCC[C@@H](OCc4ccccc4)[C@@H]2NC(=O)CCc2ccccc2)C(=O)N3Cc2ccccc2)cc1` gave ADAM17 inh 5, proKLK7 act 0, HGIII-sPLA2 inh -2 and ADAM10 inh 11.
Cc1ccc(CNC(=O)C(=O)NCC2OCCN2S(=O)(=O)c2ccc(C)cc2)cc1 (centres undefined) was read as ADAM17 inh 11*, proKLK7 act 0, HGIII-sPLA2 inh -7, ADAM10 inh -6, CendR NRP1 mod 5, ADAM10 ctr -7 and ADAM17 confirm 1.
Screening COc1ccc(NC(=O)c2ccc3c(c2)NC(=O)CS3)cc1 returned ADAM17 inh 9.5*, proKLK7 act 2, HGIII-sPLA2 inh 3, ADAM10 inh 4, CendR NRP1 mod 2, ADAM10 ctr 9 and ADAM17 confirm 6.
`COc1ccc(F)cc1-c1cc(C(=O)NCc2cc(C(F)(F)F)cc(C(F)(F)F)c2)[nH]n1` gave ADAM17 inh 12*, proKLK7 act 1, HGIII-sPLA2 inh 6, ADAM10 inh 6, CendR NRP1 mod 2, ADAM10 ctr -1 and ADAM17 confirm 3.
For Cc1ccc(NC(=O)COC(=O)c2c(-c3ccccc3)noc2C)cc1 the results were ADAM17 inh 4, proKLK7 act 0, HGIII-sPLA2 inh -13, ADAM10 inh -9 and CendR NRP1 mod -10.
For O=C(NCCc1c[nH]c2ccccc12)OCc1cn(Cc2c(F)cccc2F)nn1 the results were ADAM17 inh 0, proKLK7 act 0, HGIII-sPLA2 inh -86 and ADAM10 inh 5.
CCOc1ccc(OCC(=O)OCC(=O)Nc2ccccc2C#N)cc1 was read as ADAM17 inh 1, proKLK7 act 0, HGIII-sPLA2 inh 0, ADAM10 inh 2 and CendR NRP1 mod 2.
N#Cc1cccc(CNCC(=O)N2CCC3(CC2)OCCO3)c1 was read as ADAM17 inh -2, proKLK7 act 1, HGIII-sPLA2 inh -5 and ADAM10 inh 1.
